Only some compounds are listed: those with a hit (about 6.7% of all), similar ones and a draw of the others.
Anthrax LF inh2: anthrax lethal factor protease inhibition | multiplex microsphere protease cleavage assay, LF | inhibition, % at 10 µM | actives 0.12% (n = 360,000) | AID 588501; in the data active means inhibition above about 30%; inconclusive means no clear call, values can overlap the other calls
Target sequence (P15917 whole entry, looked up): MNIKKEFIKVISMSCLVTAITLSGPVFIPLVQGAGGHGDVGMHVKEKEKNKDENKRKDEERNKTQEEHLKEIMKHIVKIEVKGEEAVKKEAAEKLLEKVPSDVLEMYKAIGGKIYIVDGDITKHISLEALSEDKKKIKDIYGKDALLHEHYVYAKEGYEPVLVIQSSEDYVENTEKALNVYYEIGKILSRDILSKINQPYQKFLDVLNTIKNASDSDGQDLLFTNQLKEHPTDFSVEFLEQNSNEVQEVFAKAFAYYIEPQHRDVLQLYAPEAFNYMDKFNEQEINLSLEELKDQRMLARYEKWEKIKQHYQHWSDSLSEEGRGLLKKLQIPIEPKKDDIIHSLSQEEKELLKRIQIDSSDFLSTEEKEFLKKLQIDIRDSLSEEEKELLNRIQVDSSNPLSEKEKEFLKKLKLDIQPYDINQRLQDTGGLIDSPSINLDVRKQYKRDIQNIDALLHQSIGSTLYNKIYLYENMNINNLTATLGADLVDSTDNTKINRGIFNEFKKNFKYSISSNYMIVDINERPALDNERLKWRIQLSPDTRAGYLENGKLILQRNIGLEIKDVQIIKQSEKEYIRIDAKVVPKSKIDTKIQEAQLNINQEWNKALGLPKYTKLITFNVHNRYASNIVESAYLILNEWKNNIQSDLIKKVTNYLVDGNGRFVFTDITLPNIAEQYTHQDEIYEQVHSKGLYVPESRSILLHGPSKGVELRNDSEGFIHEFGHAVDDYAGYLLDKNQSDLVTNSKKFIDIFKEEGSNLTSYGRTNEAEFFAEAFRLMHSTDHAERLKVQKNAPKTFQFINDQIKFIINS
FBA Mtb inh: inhibits M. tuberculosis FBA enzyme | P9WQA3 | purified M. tuberculosis FBA, fluorescence read-out | inhibition, % at 1 µM | actives 2.3% (n = 360,000)
Autofluor counter: counter-screen for toxin protease inhibitors: compound fluorescence | fluorescence intensity (concentration not given with the values) | compound autofluorescence counterscreen, microsphere flow cytometry; stronger effect = higher value | actives 3.1% (n = 360,000); in the data active means fluorescence intensity above about 16000; inconclusive means no clear call, values can overlap the other calls
GDH-TPI counter-1: inhibits GDH-TPI coupling enzymes, artifact for Mtb FBA screen | GDH-TPI coupled enzyme counterscreen, NADH absorbance | inhibition, % at 4.8 µM | actives 1.2% (n = 360,000) | AID 588335; in the data active means inhibition above about 30%
BoNT A protease: blocks Botulinum neurotoxin A light chain protease | inhibition, % at 10 µM | multiplex microsphere protease substrate cleavage, flow cytometry | actives 0.17% (n = 360,000); in the data active means inhibition above about 30%; inconclusive means no clear call, values can overlap the other calls
BoNT-F LC inh: inhibitors of Botulinum neurotoxin F light chain protease. AID 588497. actives 0.22% (n = 360,000). inhibition, % at 10 µM. Multiplex microsphere protease cleavage assay, flow cytometry; in the data active means inhibition above about 35%, passing the limit was not always enough; inconclusive means no clear call, values can overlap the other calls
Mtb FBA inh conf: confirmation of M. tuberculosis fructose-bisphosphate aldolase inhibitors | shares compounds with FBA Mtb inh | purified M. tuberculosis FBA, fluorescence read-out | inhibition, % at 1 µM | actives 78% (n = 5,600) | AID 651616
GDH-TPI counter-2: inhibits GDH-TPI coupling enzymes, flagging Mtb FBA hits; shares compounds with FBA Mtb inh; inhibition, % at 1 µM; GDH-TPI coupled enzyme counterscreen, fluorescence; actives 81% (n = 5,600); in the data active means inhibition above about 10%
GDH-TPI dose: inhibits GDH-TPI coupling enzymes in dose response | shares compounds with FBA Mtb inh | GDH-TPI coupled enzyme assay, fluorescence, artifact counterscreen | IC50, µM | actives 79% (n = 170) | AID 652145; call rule not given here
Each line names hits and unclear results; the compound was inactive in the other large screens (follow-up assays come after a bar, where shown). Unless noted, no stated cut-off is given here; in the data, active means inhibition above about 27%; inactive means the rest.

O=C(CCN1C(=O)NC2(CCCC2)C1=O)Nc1ccc(-c2nc3ccccc3s2)cc1	FBA Mtb inh 40 | Mtb FBA inh conf 174 | GDH-TPI counter-2 119
COc1ccc(CCNC(=O)c2c(N)n(CCN3CCOCC3)c3nc4ccccc4nc23)cc1OC	none
CCN(CC(=O)Nc1c(F)cccc1F)C(=O)Cc1csc(-c2ccc(OC)c(OC)c2)n1	FBA Mtb inh 44 (no result: Anthrax LF inh2, Autofluor counter, BoNT A protease, BoNT-F LC inh) | Mtb FBA inh conf 68 | GDH-TPI counter-2 56
CC(=O)N1CCC2(CC1)CC(=O)c1cc(OCC(=O)N3CCN(C)CC3)ccc1O2	FBA Mtb inh 59 | Mtb FBA inh conf 56 | GDH-TPI counter-2 47
COc1cc(C)cc2oc(=O)c(CC(=O)N3CCN(C(=O)C4COc5ccccc5O4)CC3)c(C)c12 (stereo unspecified)	FBA Mtb inh 103.9 | Mtb FBA inh conf 64.3 | GDH-TPI counter-2 54.2
CCC(=O)Nc1ccc(C(=O)Nc2cccnc2)cc1	none
CSc1ccc(/C=C/C(=O)OCC(=O)NC2CCS(=O)(=O)C2)cc1 (stereo unspecified)	FBA Mtb inh 64, GDH-TPI counter-1 35 | Mtb FBA inh conf 37 | GDH-TPI counter-2 24
NC(=O)C1CCCN(C(=O)Nc2cccc3ccccc23)C1 (stereo unspecified)	FBA Mtb inh 40 | Mtb FBA inh conf 60 | GDH-TPI counter-2 46
CC1=CN2CC(O)CN=C2C=C1 (stereo unspecified)	FBA Mtb inh 38.5 | Mtb FBA inh conf 127.9 | GDH-TPI counter-2 96.6
O=C(Cc1ccc(Cl)cc1)Nc1ccc(-c2nnc(-c3ccco3)o2)cc1	FBA Mtb inh 59.5 | Mtb FBA inh conf 37.6 | GDH-TPI counter-2 31.2
CC(C)=CCC/C(C)=C/CC/C(C)=C/COc1ccc2ccc(=O)oc2c1	FBA Mtb inh 30 | Mtb FBA inh conf inactive | GDH-TPI counter-2 inactive
CN(CCC#N)C(=O)COC(=O)c1cc(Cl)cc(Cl)c1N	FBA Mtb inh 93.1 | Mtb FBA inh conf inactive | GDH-TPI counter-2 inactive
CCC1Cc2c(nc(N)c3c(N)nc(N4CCCCC4)c(C#N)c23)O1 (stereo unspecified)	FBA Mtb inh 42.3 | Mtb FBA inh conf 121.2 | GDH-TPI counter-2 110.1
COc1cccc(N/C=C/C(=O)c2ccc(Br)cc2)c1	none
CC1CCN(S(=O)(=O)c2ccc3c(c2)N(CC(=O)NCCCN(Cc2ccccc2)C(C)C)C(=O)CO3)CC1	none
O=C(Cc1ncn[nH]1)NCCc1ccccc1	none
O=C(O)CCC(NC(=O)c1cncc(O)c1)C(=O)O (stereo unspecified)	none
CCOC(=O)N1CCC(NC(=O)c2ccc3c(c2)N(Cc2ccccc2)CCS3)CC1	FBA Mtb inh 28 | Mtb FBA inh conf 65 | GDH-TPI counter-2 62
O=C(CSc1ccccc1C(=O)O)Nc1ccc2c(c1)OCO2	none
C=C1c2cc(OC)ccc2NC(=O)N1CC	FBA Mtb inh 34.3 | Mtb FBA inh conf inactive | GDH-TPI counter-2 inactive
Cc1ccc2cc3cc(C(=O)NCCCN4CCCCCC4)oc3nc2c1	FBA Mtb inh 75 | Mtb FBA inh conf 97 | GDH-TPI counter-2 47
COc1ccc(CCNC(=O)c2cc3c(=O)n4cccc(C)c4nc3n(Cc3ccco3)c2=N)cc1OC	none
COc1ccc(CC(=O)NCC2CCCCC2)cc1OC	FBA Mtb inh 27.8 | Mtb FBA inh conf inactive | GDH-TPI counter-2 inactive
O=C1OC(NC(=O)c2ccccc2)C(n2cc(CO)nn2)=C1Cl (stereo unspecified)	none
COCCCNc1nc2nonc2nc1N1C[C@H]2CC[C@H]1C2	none
Cn1c2ccccc2c2nnc(SCC(N)=O)nc21	none
Clc1ccccc1-c1nc2nc3ccccc3nc2n1-c1ccc2c(c1)OCO2	none
C=C(Cl)COc1ccc2c(C)cc(=O)oc2c1	none
CC1(C(=O)N(CC(=O)NC2CCCC2)Cc2ccccc2)CC(=O)N=C2C=CC=CN21 (stereo unspecified)	FBA Mtb inh 109 | Mtb FBA inh conf 140 | GDH-TPI counter-2 109
CCCN1CCN(CCCNC(=O)c2cc3c(=O)[nH]c4ccccc4c3s2)CC1	FBA Mtb inh 46.8 | Mtb FBA inh conf 91.1 | GDH-TPI counter-2 76.1
CCC(=O)Nc1cccc(NC(=S)NC(=O)c2ccc(C)cc2)c1	none
COCCNC(=O)c1cc2c(=O)[nH]c3ccccc3c2s1	FBA Mtb inh 77.9, BoNT-F LC inh inconclusive | Mtb FBA inh conf 102.2 | GDH-TPI counter-2 84.0
CSc1ccc(/C=C/C(=O)OCC(=O)N2CCCCCC2)cc1	FBA Mtb inh 81, GDH-TPI counter-1 43 | Mtb FBA inh conf active | GDH-TPI counter-2 active
Cc1cc(O)ccc1-c1cccc2nccn12	FBA Mtb inh 49.3 | Mtb FBA inh conf inactive | GDH-TPI counter-2 inactive
CC(C)(C)NC(=O)c1ccc2c(c1)N(CC(=O)N1CCCCC1)C(=O)C(C)(C)O2	none
Fc1ccc(C2CC(c3ccco3)=NN2c2ccccc2)cc1 (stereo unspecified)	FBA Mtb inh 60 | Mtb FBA inh conf active | GDH-TPI counter-2 active
CCCCCCn1c(O)c(C=NCCCn2ccnc2)c(=O)[nH]c1=O	none
COc1cccc(CNC(=S)Nc2ccc3c(c2)c(=O)n(C)n3Cc2ccc(F)cc2)c1	FBA Mtb inh 29 | Mtb FBA inh conf 130 | GDH-TPI counter-2 94
N#CCSc1nc2sccc2c(=O)n1-c1ccccc1	none
CCCCn1c(O)c(C=NCc2ccc3c(c2)OCO3)c(=O)[nH]c1=O	none
CC1=C(C(N)=O)C(c2cccnc2)n2nc(-c3cccc(C)c3)nc2N1 (stereo unspecified)	none
COc1ccccc1NC(=O)C(C)Nc1ccc(C)c(Cl)c1 (stereo unspecified)	none
Cc1c(C)c2ccc(OC(C)C(=O)NCCCn3ccnc3)c(C)c2oc1=O (stereo unspecified)	FBA Mtb inh 55 | Mtb FBA inh conf 67 | GDH-TPI counter-2 51
O=C(Nc1ccc(Br)c2ccccc12)c1ccc2ccccc2c1O	FBA Mtb inh 31, BoNT-F LC inh inconclusive | Mtb FBA inh conf inactive | GDH-TPI counter-2 inactive
CC(C)=C(NC(=O)c1ccccc1)C(=O)N/N=C/c1ccc(O)cc1	none
COc1ccc(-c2cc(C(=O)N3CCCC(C(F)(F)F)C3)c3ccccc3n2)cc1 (stereo unspecified)	FBA Mtb inh 96 | Mtb FBA inh conf inactive | GDH-TPI counter-2 inactive
CCCCN(C=O)c1c(CC)nc2ccc(C(=O)NCCc3c[nH]c4ccccc34)cn12	none
CN1CCc2c(sc(/N=C/c3ccco3)c2C(N)=O)C1	FBA Mtb inh 40 | Mtb FBA inh conf 42 | GDH-TPI counter-2 24
COc1cccc(Cn2c3ccc(NC(=O)Cc4ccccc4C)cc3c(=O)n2C)c1	FBA Mtb inh 89 | Mtb FBA inh conf active | GDH-TPI counter-2 active
Cc1ccc(/C=C2\SC(=S)N(NS(=O)(=O)c3ccc(C)cc3)C2=O)cc1	BoNT-F LC inh inconclusive
